Test results taken from PubChem BioAssay (NCATS).
Inconclusive results are not listed. Where a call stands in place of a potency, no number is given. The source made the active and inactive calls. Calls follow the shape of the dose curve; as a rule, active = well fitted inhibition curve with a large enough effect; inconclusive = small, poorly fitted or top-dose-only effect; inactive = flat fitted curve, though single readings scatter.
Potency is read from the fitted curve at half-maximal effect.

Test: Cytometry Cell-Based qHTS for Inhibitors of the mTORC1 Signaling Pathway in MEF cells (AID 2668)
Settings: mTORC1 pathway readout; series mostly up to 38.3 µM
Excerpt: NIH Molecular Libraries Probe Production Centers Network [MLPCN]
NIH Chemical Genomics Center [NCGC]
Assay Submitter (PI): Blenis, John; Hoffman, Greg; Harvard University
NCGC Assay Overview: The mammalian target of rapamycin (mTOR) is an intracellular serine/threonine kinase Aberrant regulation of mTOR signaling plays a causative role in a number of human diseases, including cancer, benign tumors such as lymphangioleiomyomatosis (LAM) and Tuberous Sclerosis Complex (TSC), and metabolic diseases such as diabetes and obesity. This project aims to identify inhibitors of ribosomal protein S6 (rpS6) phosphorylation. The phosphorylation of rpS6 is a key event downstream of mTOR activation. The assay uses a phospho-specific antibody of phospho-rpS6 to detect inhibitors of mTOR activation. Mutations in the Tsc1 and Tsc2 genes are the underlying genetic lesions responsible for TSC, causing constitutive activation of the mTORC1 pathway and leading to profound effects on cell metabolism. Aberrant metabolism in cancer has recently received significant attention as a target to develop therapeutic agents in the treatment of cancer.1 As Tsc2-/- cells have lost the ability to respond to energy and growth factor deprivation, these cells are unable to properly down regulate cellular biosynthetic processes in response to metabolic stress, and are thus extremely sensitive to glucose deprivation-induced death.2 A central goal of this project is to explore the unique cell survival and metabolic properties of cells with Tsc1 or Tsc2 by screening for compounds that selectively target the Tsc2-/- MEFs by screening both Tsc2-/- and WT MEF cell lines. We hope to better understand these aspects of TSC physiology in order to exploit them for therapeutic benefit.
NCGC Acumen Assay Protocol:
For quantitative high throughput analysis of mTORC1 signaling, we developed a cell-based assay for immuno-fluorescence based detection of rpS6 phosphorylation on the Acumen Explorer that will be used a platform for the primary small molecule screen. Mouse embryonic fibroblasts (MEFs) are cultured in 1536-well plates using DMEM + 10% FBS. Twenty-four hrs after plating, test compounds (solubilized in DMSO) are delivered and incubated with the cells for 24 hrs at 37 degree Celsius. Following the incubation, media with compound is aspirated and the cells are fixed in 4% paraformaldehyde (PFA) containing PBS + 0.2% TX-100. Next, PFA is aspirated, cells are washed two times with PBS plus 0.2% TX-100 and the cells are blocked for 1 hr at room temperature (blocking buffer: LiCOR Blocking Buffer plus 0.2% TX-100). This is followed by aspiration and staining with Alexa-488 conjugated-phospho-rpS6 Ser235/236 antibody for 2 hours at room temperature (Cell Signaling Technology # 4803, 1:50 dilution in blocking buffer). Cells are washed two times with PBS plus 0.2% TX-100, and stained with 10 uM propidium iodide (PI) for 20-25 minutes for cell number measurement (1:500 dilution of Hoescht staining is also added for IN Cell imaging). The plates are scanned on the Acumen Explorer laser scanning instrument (TTP Labtech) using the 488nm laser for simultaneous excitation of the Alexa-488 and PI. The fluorescence emission from the Alexa-488 conjugated rpS6 phospho-235/236 antibody staining is selected using a […] band pass filter. Fluorescence emission from the PI stain is selected using a 575-640 nm band pass filter. The normalized phospho-S6 staining is calculated as the ratio of the integrated Alexa 488 intensity divided by the integrated PI intensity for the single concentration rapamycin control (7.5 nM) and DMSO columns. […] Inhibition of the pathway is defined based on the normalized phospho-S6 intensity in rapamycin treated cells. […]
In the case of CCCCC1C(=O)N(c2ccccc2)N(c2ccccc2)C1=O, the Potency is reported as “inactive”.
With COc1ccccc1N1CCN(CCCNc2cc(=O)n(C)c(=O)n2C)CC1 the Potency was “inactive”.
With COc1cccc(-c2cc(=O)c3ccccc3o2)c1N the Potency was “inactive”.
With CCN(CC)CCOC(=O)c1ccc(N)cc1 the Potency was “inactive”.
In the case of CCn1cc(C(=O)O)c(=O)c2ccc(C)nc21, the Potency is reported as “inactive”.
For CC(C)(C)c1ccc(C(O)CCCN2CCC(C(O)(c3ccccc3)c3ccccc3)CC2)cc1 (stereo unspecified), the Potency was 7.36 µM (active).
In the case of CC(=O)CCCCn1c(=O)c2c(ncn2C)n(C)c1=O, the Potency is reported as “inactive”.
With NCCS the Potency was “inactive”.
For CC(C)NCC(O)COc1cccc2[nH]ccc12 (stereo unspecified), the Potency was “inactive”.
With CCCCCN(C)CCC(O)(P(=O)(O)O)P(=O)(O)O the Potency was “inactive”.
In the case of CCCNC(=O)NS(=O)(=O)c1ccc(Cl)cc1, the Potency is reported as “inactive”.
In the case of COc1ccc(Cc2nccc3cc(OC)c(OC)cc23)cc1OC, the Potency is reported as “inactive”.
For CN(C)CCC(c1ccccc1)c1ccccn1 (stereo unspecified), the Potency was “inactive”.
With O=c1c(-c2ccc(O)cc2)coc2cc(O)ccc12 the Potency was “inactive”.
For C[N+](C)(C)CCCCCC[N+](C)(C)C, the Potency was “inactive”.
With CC1=C(/C=C/C(C)=C/C=C/C(C)=C/C(=O)Nc2ccc(O)cc2)C(C)(C)CCC1 the Potency was 18.5 µM (active).
With C[N+](C)(C)CC(=O)O the Potency was “inactive”.
For CC(=O)c1ccc(S(=O)(=O)NC(=O)NC2CCCCC2)cc1, the Potency was “inactive”.
For O=C(O)CCc1nc(-c2ccccc2)c(-c2ccccc2)o1, the Potency was “inactive”.
In the case of CCN1CCC[C@H]1CNC(=O)c1cc(S(N)(=O)=O)ccc1OC, the Potency is reported as “inactive”.
For O=C(NCCN1CCOCC1)c1ccc(Cl)cc1, the Potency was “inactive”.
In the case of NC(N)=Nc1nc(CSCC/C(N)=N/S(N)(=O)=O)cs1, the Potency is reported as “inactive”.
In the case of CC(=O)N[C@@H](CS)C(=O)O, the Potency is reported as “inactive”.
In the case of Clc1ccc(Cn2c(CN3CCCC3)nc3ccccc32)cc1, the Potency is reported as “inactive”.
For CC(=O)O[C@]1(C(C)=O)CC[C@H]2[C@@H]3C=C(Cl)C4=CC(=O)[C@@H]5C[C@@H]5[C@]4(C)[C@H]3CC[C@@]21C, the Potency was “inactive”.
In the case of O=C1NCC2(CCN(CCc3ccccc3)CC2)O1, the Potency is reported as “inactive”.
With O=c1cc(-c2ccc(O)cc2)oc2cc(O)cc(O)c12 the Potency was “inactive”.
With O=C1NC(=O)C(c2ccccc2)(c2ccccc2)N1 the Potency was “inactive”.
In the case of Cc1cccc(C)c1OCC(C)N (stereo unspecified), the Potency is reported as “inactive”.
For CCN(CC)CCNC(=O)c1ccc(N)cc1, the Potency was “inactive”.
For CCN(CC)C(=O)c1ccc(O)c(OC)c1, the Potency was “inactive”.
